“And” between values parts separate entries of the source, which are not always exact repeats. Equal values may be shown once. Results filed as inconclusive are left out. The source made the active and inactive calls. How the source made its calls: active means hit-call score of the fitted dose curve at least 0.9, where 1 is the maximum; inconclusive means response in the unintended direction; inactive means score below 0.9.
Tests used:
[1] = ACEA_ER_AUC_viability: ACEA Biosciences xCELLigence Real-Time Cell Analysis on Estrogen Receptor Agonism for Viability (AID 2283782);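 further: hit means loss of impedance signal meaning reduced cell growth or viability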
In short: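 Viability endpoint: reduced impedance area under the curve relative to DMSO, recorded by real-time electrode sensing over ~80 h of continuous exposure. Duplicate plates of T47D in hormone-depleted medium; eight concentrations, 1:4 dilutions, 100 uM maximum.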

[2] = ACEA_AR_agonist_AUC_viability: ACEA Biosciences xCELLigence Real-Time Cell Analysis on Androgen Receptor Agonism for Viability (AID 2283775);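 on AC50: viability read 80 hours after compound addition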
In short: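 Viability endpoint from xCELLigence impedance in 22Rv1 prostate cells at 80 h. Eight-point series, 100 uM maximum final.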

[3] = ACEA_AR_antagonist_AUC_viability: ACEA Biosciences xCELLigence Real-Time Cell Analysis on Androgen Receptor Antagonism for Viability (AID 2283776);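 further: area under impedance growth curve at 80 h after dosing as viability; hits lower the growth signal relative to DMSO meaning cytotoxicity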
In short: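 22Rv1 human prostate cancer cells were seeded on electrode plates, monitored overnight, then exposed to eight 1:4 dilutions from 100 uM final. Impedance-based growth kinetics at 80 h gave an AUC viability endpoint normalized to DMSO.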

[4] = biological target: AR (gene 367) (UniProt P10275); assay: ACEA_AR_antagonist_80hr: ACEA Biosciences xCELLigence Real-Time Cell Analysis on Androgen Receptor Antagonism for Proliferation (AID 2283787);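 further: hits lower the impedance growth signal relative to DMSO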
In short: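 Impedance-based real-time growth of 22Rv1 prostate cells, read 80 h after dosing. Eight concentrations, 1:4 series, top 100 uM final (0.5% DMSO), n = 2; signal decrease scored against DMSO.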

[5] = biological target: AR (gene 367) (UniProt P10275); assay: ACEA_AR_agonist_80hr: ACEA Biosciences xCELLigence Real-Time Cell Analysis on Androgen Receptor Agonism for Proliferation (AID 2283783);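 further: hits increase impedance growth signal above DMSO baseline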
In short: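 Eight concentrations, 1:4 serial dilution from a 100 uM final top, in biological duplicate. Impedance-based real-time growth of 22Rv1 cells after overnight baseline, recorded hourly and read at 80 hours. Controls: testosterone, MG132, assay media.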

[6] = STM_H9_NormalizedViability: Cytotoxicity Assessment at 120 hours in the Stemina devTOX quickPredict H9 human embryonic stem cell (hESC)-based Assay (AID 2283784)
In short: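 CellTiter-Fluor RFU, background-subtracted, expressed relative to 0.1% DMSO neutral control by plate. Pluripotent H9 cells; treatment with daily re-dosing. Plates carried 1uM methotrexate (positive) and 5 nM methotrexate (negative) references.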

Chain of AR (gene 367) (P10275 whole entry, looked up): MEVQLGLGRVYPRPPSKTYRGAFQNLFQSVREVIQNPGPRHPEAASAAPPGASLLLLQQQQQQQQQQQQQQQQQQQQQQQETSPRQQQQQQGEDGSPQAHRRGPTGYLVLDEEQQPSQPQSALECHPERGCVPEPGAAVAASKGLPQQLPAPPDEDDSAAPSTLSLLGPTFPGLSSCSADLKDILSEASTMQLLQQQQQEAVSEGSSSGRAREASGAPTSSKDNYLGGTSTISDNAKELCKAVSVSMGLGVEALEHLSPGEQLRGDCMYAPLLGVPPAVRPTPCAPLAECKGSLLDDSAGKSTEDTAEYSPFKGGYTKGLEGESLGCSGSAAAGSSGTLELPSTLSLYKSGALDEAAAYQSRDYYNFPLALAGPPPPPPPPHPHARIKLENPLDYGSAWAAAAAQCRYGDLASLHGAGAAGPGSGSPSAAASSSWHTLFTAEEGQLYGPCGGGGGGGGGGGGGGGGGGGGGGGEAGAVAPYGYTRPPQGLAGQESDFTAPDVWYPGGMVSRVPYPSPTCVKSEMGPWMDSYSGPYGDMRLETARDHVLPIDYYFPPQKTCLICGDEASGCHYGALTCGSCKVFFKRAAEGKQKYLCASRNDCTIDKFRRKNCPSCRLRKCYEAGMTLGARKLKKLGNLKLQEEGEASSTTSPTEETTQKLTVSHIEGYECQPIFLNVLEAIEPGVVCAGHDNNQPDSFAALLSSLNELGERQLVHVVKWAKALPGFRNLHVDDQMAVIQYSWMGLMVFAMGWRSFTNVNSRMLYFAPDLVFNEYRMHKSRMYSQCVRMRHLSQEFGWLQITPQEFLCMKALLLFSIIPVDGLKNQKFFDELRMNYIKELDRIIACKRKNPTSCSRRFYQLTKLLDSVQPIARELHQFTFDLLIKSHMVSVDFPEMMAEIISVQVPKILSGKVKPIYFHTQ

**Q.** Which AC50 [1] does the source give for `FC(F)(I)C(F)(F)C(F)(F)C(F)(F)C(F)(F)C(F)(F)I` here?
**A.** 45 µM (active)

**Q.** For `CC(=O)CC(C)(C)O`, which outcome [2] is on record?
**A.** inactive

**Q.** And the outcome [3]?
**A.** inactive

**Q.** What about the outcome [4] of the same compound?
**A.** inactive

**Q.** For `N#C[C@@H]1CC(F)(F)CN1C(=O)CNC1CC2CCC(C1)N2c1ncccn1` (stereo not given in full), which outcome [3] is on record?
**A.** inactive

**Q.** What about the outcome [5] of the same compound?
**A.** inactive

**Q.** And the outcome [6]?
**A.** inactive

**Q.** And the outcome [4]?
**A.** inactive

**Q.** For `CCc1ccc(CCOc2ccc(CC3SC(=O)NC3=O)cc2)nc1` (stereo not given), which AC50 [2] is on record?
**A.** 50 µM (active)

**Q.** What about the AC50 [3] of the same compound?
**A.** 26.5 µM (active)

**Q.** What about the outcome [1] of the same compound?
**A.** inactive

**Q.** And the AC50 [6]?
**A.** 55.8 µM (active)

**Q.** Which AC50 [1] does the source give for `CCCOc1sc(C(=O)N2CCC(c3cc(CN)ccc3F)CC2)c(C)c1Br` here?
**A.** 5.11 µM (active)

**Q.** With `Oc1cccc(O)c1` as the compound, how does the outcome [3] read?
**A.** inactive

**Q.** Which AC50 [2] does the source give for `CC#C[C@]1(O)CC[C@H]2[C@@H]3CCC4=CC(=O)CCC4=C3[C@@H](c3ccc(N(C)C)cc3)C[C@@]21C` here?
**A.** 28.1 µM (active)

**Q.** And the AC50 [3]?
**A.** 25.2 µM (active)

**Q.** And the AC50 [1]?
**A.** 90.5 µM (active) and 83.7 µM (active) and 82.6 µM (active)

**Q.** For `CC[C@H](C)[C@@H](C(=O)O)n1sc2ccccc2c1=O`, which outcome [3] is on record?
**A.** inactive

**Q.** With `c1ccc2c(c1)ccc1ccccc12` as the compound, how does the AC50 [2] read?
**A.** 50 µM (active)

**Q.** What about the AC50 [3] of the same compound?
**A.** 50 µM (active)

**Q.** And the outcome [1]?
**A.** inactive

**Q.** What about the AC50 [6] of the same compound?
**A.** 79.9 µM (active)

**Q.** And the AC50 [4]?
**A.** 50 µM (active)

**Q.** Which results are given for `COc1cc(CCC(=O)CC(=O)CCc2ccc(O)c(OC)c2)ccc1O`?
**A.** AC50 [2]: 68.5 µM (active); AC50 [3]: 61.8 µM (active); outcome [1]: inactive; outcome [5]: inactive; AC50 [4]: 74.6 µM (active)

**Q.** With `CC(O)C(=O)O` (stereo not given) as the compound, how does the outcome [2] read?
**A.** inactive

**Q.** What about the outcome [1] of the same compound?
**A.** inactive

**Q.** Which results are given for `CCCCCCC(=O)O`?
**A.** outcome [3]: inactive; outcome [1]: inactive

**Q.** Which results are given for `Nc1cccc2c(N)cccc12`?
**A.** outcome [1]: inactive; AC50 [5]: 0.115 µM (active); outcome [6]: inactive; AC50 [4]: 77.8 µM (active)

**Q.** For `CN1CCN(c2ccccc2/C=C2\SCCN(c3ccc(Cl)c(Cl)c3)C2=O)CC1`, which AC50 [2] is on record?
**A.** 66.3 µM (active)

**Q.** And the AC50 [3]?
**A.** 66.9 µM (active)

**Q.** And the AC50 [1]?
**A.** 50 µM (active)

**Q.** What about the outcome [6] of the same compound?
**A.** inactive

**Q.** Which results are given for `O=C(O)c1ccccc1C(c1ccc(O)cc1)c1ccc(O)cc1`?
**A.** outcome [2]: inactive; outcome [3]: inactive; outcome [1]: inactive; outcome [4]: inactive

**Q.** With `O=C1OC2(c3ccccc31)c1cc(Br)c(O)c(Br)c1Oc1c2cc(Br)c(O)c1Br` as the compound, how does the outcome [2] read?
**A.** inactive

**Q.** What about the outcome [1] of the same compound?
**A.** inactive

**Q.** For `OCCC(F)(F)C(F)(F)C(F)(F)C(F)(F)C(F)(F)C(F)(F)C(F)(F)C(F)(F)F`, which outcome [2] is on record?
**A.** inactive

**Q.** What about the outcome [3] of the same compound?
**A.** inactive

**Q.** What about the outcome [1] of the same compound?
**A.** inactive

**Q.** And the outcome [4]?
**A.** inactive

**Q.** Which AC50 [2] does the source give for `CCC(=C(c1ccc(O)cc1)c1ccc(OCCN(C)C)cc1)c1ccccc1` here?
**A.** 6.23 µM (active)

**Q.** And the AC50 [3]?
**A.** 5.79 µM (active)

**Q.** What about the AC50 [1] of the same compound?
**A.** 5.17 µM (active) and 6.37 µM (active) and 12.9 µM (active)

**Q.** What about the AC50 [4] of the same compound?
**A.** 7.6 µM (active)

**Q.** For `Oc1cc2ccccc2c2ccccc12`, which AC50 [2] is on record?
**A.** 18.1 µM (active)

**Q.** What about the AC50 [3] of the same compound?
**A.** 10.7 µM (active)

**Q.** What about the AC50 [1] of the same compound?
**A.** 4.66 µM (active)

**Q.** And the outcome [5]?
**A.** inactive

**Q.** And the AC50 [4]?
**A.** 8.26 µM (active)

**Q.** For `NC(=O)N1C(=O)C(C(=O)c2cc(Cl)cs2)c2cc(F)c(Cl)cc21` (stereo not given), which outcome [2] is on record?
**A.** inactive

**Q.** What about the outcome [3] of the same compound?
**A.** inactive

**Q.** What about the AC50 [1] of the same compound?
**A.** 87.5 µM (active)

**Q.** What about the outcome [4] of the same compound?
**A.** inactive

**Q.** With `O=c1c(-c2ccc(O)cc2)coc2cc(O)ccc12` as the compound, how does the outcome [2] read?
**A.** inactive

**Q.** What about the outcome [3] of the same compound?
**A.** inactive

**Q.** And the outcome [5]?
**A.** inactive

**Q.** What about the outcome [4] of the same compound?
**A.** inactive

**Q.** For `CN1CCC[C@H]1c1cccnc1`, which outcome [2] is on record?
**A.** inactive

**Q.** What about the outcome [3] of the same compound?
**A.** inactive

**Q.** And the outcome [1]?
**A.** inactive

**Q.** What about the outcome [6] of the same compound?
**A.** inactive

**Q.** Which outcome [2] does the source give for `COc1ccc([N+](=O)[O-])cc1N` here?
**A.** inactive

**Q.** And the AC50 [3]?
**A.** 27.3 µM (active)

**Q.** And the outcome [6]?
**A.** inactive

**Q.** With `C#C[C@]1(O)CC[C@H]2[C@@H]3CCC4=CC(=O)CC[C@@H]4[C@H]3CC[C@@]21C` as the compound, how does the AC50 [6] read?
**A.** 82 µM (active)

**Q.** What does the source list for `CCCCC[C@H](O)CC(=O)CCc1ccc(O)c(OC)c1`?
**A.** outcome [1]: inactive; outcome [5]: inactive

**Q.** For `CCCCCCCCCCCCc1ccccc1S(=O)(=O)O`, which outcome [2] is on record?
**A.** inactive

**Q.** And the outcome [3]?
**A.** inactive

**Q.** What about the AC50 [1] of the same compound?
**A.** 83.7 µM (active)

**Q.** And the outcome [5]?
**A.** inactive

**Q.** And the outcome [6]?
**A.** inactive

**Q.** And the AC50 [4]?
**A.** 72.9 µM (active)

**Q.** Which results are given for `O=C(/C=C/c1ccc(O)cc1)CC(=O)/C=C/c1ccc(O)cc1`?
**A.** AC50 [2]: 62.8 µM (active); AC50 [3]: 28.4 µM (active); outcome [1]: inactive; outcome [5]: inactive; AC50 [4]: 29.9 µM (active)

**Q.** With `NCC(F)(F)C(F)(F)C(F)(F)C(F)(F)C(F)(F)C(F)(F)C(F)(F)F` as the compound, how does the outcome [1] read?
**A.** inactive

**Q.** With `OCCC(F)(F)C(F)(F)C(F)(F)C(F)(F)C(F)(F)C(F)(F)F` as the compound, how does the outcome [2] read?
**A.** inactive

**Q.** And the outcome [1]?
**A.** inactive

**Q.** With `CCc1nn(C2CCCCC2)c2cc(C3(C#N)CCC(C(=O)O)CC3)ccc12` (stereo not given) as the compound, how does the outcome [3] read?
**A.** inactive

**Q.** For `CCN(CC)CCNc1ccc(CNC=O)c2sc3ccc(OC)cc3c(=O)c12`, which AC50 [2] is on record?
**A.** 7.1 µM (active)

**Q.** And the AC50 [3]?
**A.** 5.35 µM (active)

**Q.** What about the AC50 [1] of the same compound?
**A.** 83.2 µM (active)

**Q.** What about the AC50 [6] of the same compound?
**A.** 8.22 µM (active)

**Q.** Which AC50 [2] does the source give for `Cc1cc(CCN2CCN(c3nsc4ccccc34)CC2)cc2c1NC(=O)CC2(C)C` here?
**A.** 9.03 µM (active)

**Q.** What about the AC50 [3] of the same compound?
**A.** 21.4 µM (active)

**Q.** And the AC50 [1]?
**A.** 18.2 µM (active)

**Q.** What about the AC50 [6] of the same compound?
**A.** 6.3 µM (active)

**Q.** And the AC50 [4]?
**A.** 18.7 µM (active)

**Q.** For `CC1=C(/C=C/C(C)=C/C=C/C(C)=C/C(=O)O)C(C)(C)CCC1`, which AC50 [3] is on record?
**A.** 78.6 µM (active)

**Q.** Which results are given for `C[C@@H]1C[C@H]2[C@@H]3CCC4=CC(=O)C=C[C@]4(C)[C@@]3(F)[C@@H](O)C[C@]2(C)[C@@]1(O)C(=O)COP(=O)(O)O`?
**A.** outcome [3]: inactive; outcome [1]: inactive; AC50 [6]: 15.2 µM (active)

From PubChem BioAssay (EPA / NIEHS)
